Activity calls are given as the source filed them. The call rests on the fitted dose curve; in most records, active means well fitted activation curve with a large enough effect in the repeat runs; inconclusive means weak or mixed curves; inactive means flat fitted curve, though single readings scatter.
What follows are compounds tested against KiSS-1 receptor (Homo sapiens) (UniProt Q969F8) (assay: Human kisspeptin (KISS1R) small molecule agonists, calcium flux assay in KISS1R-HEK293 cells (AID 1920064)). Details: KISS1R-HEK293, calcium flux fluorescence, agonist; series mostly up to 76.8 µM.
Description: National Center for Advancing Translational Sciences [NCATS]
Division of Preclinical Innovation [DPI]
U.S. Environmental Protection Agency [EPA]
National Institutes of Environmental Health Sciences [NIEHS]
National Toxicology Program [NTP]
U.S. Food and Drug Administration [FDA]
Kisspeptin and its receptor KISS1R play key roles in mammalian reproduction due to their involvement in the onset of puberty and control of the hypothalamic-pituitary-gonadal axis such as regulates GnRH release from the hypothalamus. The kisspeptin/KISS1R system also plays a direct role in peripheral organs (including the ovary, testis, uterus, and placenta) and is implicated in reproductive diseases such as miscarriage and polycystic ovary syndrome (PCOS). Abnormal KISS1R activity is associated with abnormal puberty, infertility, endometriosis, and hormone-dependent tumors. The KISS1 receptor (KISS1R, also called GPR54), a G-protein-coupled receptor (GPCR), acts (through phospholipase C) to increase intracellular inositol trisphosphate and then release intracellular calcium stores. Cell-based KISS1R-HEK293 assay is using HEK293 cells that have been genetically engineered to express the human KISS1R, which activity can be measured by calcium signaling. A compound/drug can activate (agonist) KISS1R that can be monitored by levels of intracellular calcium.
KISS1R-HEK293 cells developed by Codex Corp contain human KISS1R gene, which was stably integrated into HEK 293 cells. The compound activation can be detected by fluorescence intensity via calcium flux assay. This cell line has been used to screen the Tox21 10K compound library to identify agonists of KISS1R.
KISS1R-Hek293 cells were dispensed at 1500 cells/4uL/well in 1536-well black wall/clear bottom plates using a multidrop dispenser. After the assay plates were incubated at a 37 C/5% CO2 incubator for 18 hours, 4 microL of Calcium Dye Solution was added to each well. The plates were incubated at 37 C for 1 hour. And then 23 nL of compounds dissolved in DMSO, positive controls, or DMSO only was transferred to the assay plate by a pin tool station. The fluorescence intensity in the plates was measured using FDSS 7000EX kinetic plate reader with a filter set of Ex/Em=480/540 for 3 min at 1 sec intervals. Each test compound was measured at 15 concentrations and in triplicates.

Chain of KiSS-1 receptor (Homo sapiens) (Q969F8 whole entry, looked up): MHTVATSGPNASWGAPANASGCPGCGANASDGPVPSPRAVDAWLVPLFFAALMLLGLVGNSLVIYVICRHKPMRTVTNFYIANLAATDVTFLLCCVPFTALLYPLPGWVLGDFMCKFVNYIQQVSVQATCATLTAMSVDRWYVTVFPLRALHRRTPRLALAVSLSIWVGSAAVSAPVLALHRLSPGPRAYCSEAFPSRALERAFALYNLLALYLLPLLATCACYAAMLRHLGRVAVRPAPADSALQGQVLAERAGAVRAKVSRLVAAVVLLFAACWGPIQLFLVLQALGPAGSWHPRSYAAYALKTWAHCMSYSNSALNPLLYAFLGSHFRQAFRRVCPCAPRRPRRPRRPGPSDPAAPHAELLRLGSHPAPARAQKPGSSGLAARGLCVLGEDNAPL

Structure (SMILES) | outcome
O=C(CCc1ccc(O)cc1)c1c(O)cc(O)cc1O | inactive
Cc1ccccc1C#N | inactive
O=C(O)c1c(O)c(-c2ccccc2)nc2ccccc12 | inactive
O=[N+]([O-])c1ccc2[nH]ncc2c1 | inactive
CCOC(=O)c1c(N)sc2c1CCN(Cc1ccccc1)C2 | inactive
C1=CCC(c2ccccc2)CC1 (stereo not given) | inactive
COc1ccc2c(c1OC)C(=O)O[C@@H]2[C@H]1c2c(cc3c(c2OC)OCO3)CCN1C | inactive
NCCCCCC(=O)O | inactive
CC(C)c1ccc(C#N)cc1 | inactive
Cc1cccc(C(=O)O)c1[N+](=O)[O-] | inactive
O=C(OCCN1CCOCC1)c1cccnc1Nc1cccc(C(F)(F)F)c1 | inactive
Cc1cn([C@@H]2O[C@H](CO)[C@@H](O)[C@@H]2F)c(=O)[nH]c1=O | inactive
O=c1cc[nH]cc1 | inactive
CCCCCCCCCCCCCCCCCC(=O)OCCCCCCCCCCCCCC(C)C | inactive
Cc1nc2ccc(Cl)cc2[nH]1 | inactive
COc1ccc(CN(CCN(C)C)c2ncccn2)cc1 | inactive
C[Si](C)(CCCN)O[Si](C)(C)CCCN | inactive
CC(C)CCCC(=O)O | inactive
CC(C)(O)c1ccccc1CC[C@@H](SCC1(CC(=O)O)CC1)c1cccc(/C=C/c2ccc3ccc(Cl)cc3n2)c1 | inactive
CCCCCCCCCCCCCC(=O)OCC | inactive

Structure (SMILES) | outcome
CCC(CO)(CO)COCC(CC)(CO)CO | inactive
C[C@@H]1[C@H](O)[C@@H](C)/C=C/C=C\C=C\C=C\C=C\C=C\C=C\[C@H](O[C@@H]2O[C@H](C)[C@@H](O)[C@H](N)[C@@H]2O)C[C@@H]2O[C@](O)(C[C@@H](O)C[C@@H](O)[C@H](O)CC[C@@H](O)C[C@@H](O)CC(=O)O[C@H]1C)C[C@H](O)[C@H]2C(=O)O (stereo in doubt) | inactive
COc1cc2c(cc1N)oc1ccccc12 | inactive
CCC(C(=O)O)c1ccc(N2Cc3ccccc3C2=O)cc1 (stereo not given) | inactive
CCCCCCCCCC(=O)OCC | inactive
C=CCc1ccccc1OCC(O)CNC(C)C (stereo not given) | inactive
CCN(CC)c1cccc(C)c1 | inactive
CC(=O)C=O | inactive
O=C(O)C(=O)Cc1c[nH]c2ccccc12 | inactive
COc1ccc([C@@H]2Sc3ccccc3NC(=O)[C@@H]2O)cc1 | inactive
CCCCCCCCCCCC | inactive
Cc1cc(CCCOc2c(C)cc(-c3noc(C(F)(F)F)n3)cc2C)on1 | inactive
CCOC(=O)CC | inactive
CC1=CP(=O)(c2ccccc2)CC1 (stereo not given) | inactive
CC(O)COC(C)(C)C (stereo not given) | inactive
COCC(=O)Nc1c(I)c(C(=O)NCC(O)CO)c(I)c(C(=O)N(C)CC(O)CO)c1I (stereo not given) | inactive
CCOC(=O)c1ccccc1O | inactive
C=CC(=O)O | inactive
NS(=O)(=O)c1ccc(Cl)c(S(N)(=O)=O)c1 | inactive
CN1CCN(C2Cc3ccccc3Sc3ccc(Cl)cc32)CC1 (stereo not given) | inactive

Reference: PubChem BioAssay (Tox21)
